# Mito fusion act: mitochondrial division inhibition or fusion activation. S. cerevisiae fusion-defective mutant growth rescue, CellTiterGlo 48 h. Potency, µM (titrated, usually from 46.1 µM), for the others: top-dose growth rescue (activation), hits mostly activators. actives 0.23% (n = 320,000). AID 485298; note: potency is the fitted concentration of half-maximal effect; % of control where 0% means no effect; nearly all actives have a fitted effect of over 45% in size
#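 Growth-rescue viability read-out: after 48 h at the non-permissive 37C in glycerol/ethanol YPEG, yeast mitochondrial fusion mutants are measured by CellTiterGlo luminescence; compounds (23 nl pinned per well) restoring growth score as division inhibitors or fusion activators.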
# p53 reactivation: re-activators of mutant p53; actives 0.063% (n = 320,000); H1299 p53-A138V BP100-luciferase reporter, luminescence, 24 h; Potency, µM (highest dose often 92.2 µM), for the others: at the top dose activity change, positive = activation, usual class: activators; note: potency is the fitted concentration of half-maximal effect; % of control where 0% means no effect; nearly all actives have a fitted effect of over 45% in size
#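 p53-null H1299 cells stably carrying temperature-sensitive p53-A138V and a BP100-luciferase reporter were pinned with compounds (4-point, 1:5 series) and held 24 hrs at 37 deg C. Luminescence was read 10 min after detection reagent.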
# Giardia kill: Giardia lamblia killing. actives 0.15% (n = 340,000). activity change, % at 7.66 µM, hits read low. Giardia lamblia trophozoite viability. AID 540267; in the data active = activity change below about -80%; inconclusive = between about -30% and that limit;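 note: parasites exposed to compound for two days anaerobically before the ATP read; % is set by controls: 0 for no effect and ±100 for the full control effect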
#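 Killing of trophozoites was scored by loss of ATP luminescence after a 48 hrs anaerobic exposure to compounds at 37 deg C, using 100 cells per well.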
# B2AR arrestin: agonists driving beta-arrestin recruitment to human beta2-adrenergic receptor; Potency, µM (series often up to 46.1 µM), for inactives: at the highest dose activation, hits mostly activators; P07550; actives 0.02% (n = 330,000); AID 492947; beta-arrestin recruitment to beta2AR, cell-based reporter;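 note: potency is the fitted concentration of half-maximal effect; 0% = DMSO controls and full agonism = EC100 isoproterenol or metaproterenol; nearly all actives have a fitted effect of over 65% in size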
# Target sequence (P07550 whole entry, looked up): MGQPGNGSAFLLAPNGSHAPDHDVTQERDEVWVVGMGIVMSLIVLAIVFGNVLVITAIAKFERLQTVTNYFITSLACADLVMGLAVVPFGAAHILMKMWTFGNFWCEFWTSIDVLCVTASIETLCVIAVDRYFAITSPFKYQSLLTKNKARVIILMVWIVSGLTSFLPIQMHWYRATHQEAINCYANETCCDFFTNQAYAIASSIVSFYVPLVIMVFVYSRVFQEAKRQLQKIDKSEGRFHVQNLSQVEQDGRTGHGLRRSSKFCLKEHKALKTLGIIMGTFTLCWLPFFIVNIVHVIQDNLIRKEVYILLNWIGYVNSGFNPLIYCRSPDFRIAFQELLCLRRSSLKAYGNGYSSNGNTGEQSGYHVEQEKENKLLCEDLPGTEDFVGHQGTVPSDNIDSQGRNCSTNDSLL
# ClpP mod: qHTS Assay for Activators of ClpP; ATP-dependent Clp protease proteolytic subunit (Bacillus subtilis (strain 168)), P80244; purified B. subtilis ClpP, FRET peptide cleavage, 20 min; Potency, µM (doses to about 57.5 µM), for the others: at the top dose activity change, negative = active; actives 1.9% (n = 340,000); AID 651965, 2013; active = well fitted falling curve with a large enough effect; inconclusive = small, poorly fitted or top-dose-only effect; inactive = no such curve, though single readings can be large or run the other way; note: potency is the fitted concentration of half-maximal effect; the source files actives as falling curves though it sought activators and does not explain the sign; nearly all actives have a fitted effect of over 65% in size
# Target sequence (P80244 whole entry, looked up): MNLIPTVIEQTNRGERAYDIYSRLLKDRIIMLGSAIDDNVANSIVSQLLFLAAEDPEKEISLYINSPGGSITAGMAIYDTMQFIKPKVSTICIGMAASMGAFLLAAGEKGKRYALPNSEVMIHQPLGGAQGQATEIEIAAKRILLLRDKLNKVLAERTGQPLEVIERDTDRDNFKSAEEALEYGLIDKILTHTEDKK
#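 ClpP 10 microg/mL final, pH 8 Tris/KCl buffer with BSA, glycerol, Tween-20; compound pinned in; FRET-FV substrate; RT 20 min; Ex320/Em430; ΔFRET vs ADEP 5.8 microM, DMSO, no enzyme.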
# uPA generation: cell surface uPA generation inhibition; cell surface uPA generation assay, qHTS; Potency, µM (doses to about 38.3 µM), for inactives: top-dose activity change, negative = inhibition, actives largely listed as inhibitors; actives 0.31% (n = 330,000); active = well fitted inhibition curve with a large enough effect; inconclusive = small, poorly fitted or top-dose-only effect; inactive = no such curve, though single readings can be large or run the other way; tested in mouse RAW 264.7 cells; note: potency is the fitted concentration of half-maximal effect; % is set by controls: 0 for no effect and ±100 for the full control effect; nearly all actives have a fitted effect of over 55% in size
# ClpP inh valid: validation of B. subtilis ClpP protease hits (inhibitors); shares compounds with ClpP mod; purified B. subtilis ClpP, FRET-FV substrate cleavage, 20 min; Potency, µM (doses to about 57.5 µM), without a hit: top-dose activity change, negative = inhibition, usual class: inhibitors; actives 40% (n = 470); AID 743245; note: potency is the fitted concentration of half-maximal effect; % is set by controls: 0 for no effect and ±100 for the full control effect; nearly all actives have a fitted effect of over 70% in size
# * hit, by the source's call; u = inconclusive; x = no result given. Only some compounds are listed: those with a hit (about 2.1% of all), similar ones and a draw of the others. Unless noted, calls come from the whole dose curve; as a rule, active = well fitted curve in the direction sought with a large enough effect; inconclusive = small, poorly fitted or top-dose-only effect, or another doubt; inactive = no such curve, though single readings can be large; an effect the other way counts as inactive or inconclusive.
SMILES,Mito fusion act,p53 reactivation,Giardia kill,B2AR arrestin,ClpP mod,uPA generation,ClpP inh valid
Cc1ccccc1Nc1c(-c2cc(Br)ccc2F)nc2ccccn12,x,x,x,x,4.5µM*,x,-7%
CC(C)CN(CCCNC(=O)c1cc(=O)[nH]c2ccc(S(=O)(=O)N3CCCCCC3)cc12)CC(C)C,x,x,x,x,-1%,x,x
Cc1nnc(NC(=O)c2oc3c(ccc4ccccc43)c2C)s1,3%,9%,-2,0%,8.9µM*,-2%,31µM*
O=C(NCCCN1CCCC1=O)C1CCN(S(=O)(=O)N2CCOCC2)CC1,-5%,5%,1,-1%,10µM*,0%,0%
Cc1cccc(-c2nc(C)c(CCNC(=O)C(=O)Nc3cccc(Cl)c3C)s2)c1,x,x,x,x,-1%,x,x
CC(C)Oc1ccc(CNC(=O)c2ccc(NC(=O)N3CC(C)Sc4ccccc43)cc2)cc1 (centres undefined),x,x,x,x,-2%,x,x
CCC(=O)Nn1cnc2c(c1=O)C1(CCCCC1)Cc1ccccc1-2,-8%,-1%,25,0%,-1%,6%,x
COc1cccc(-c2nc3c(C#N)c[nH]n3c2NC2CCCC2)c1OC,x,x,x,x,-9%,x,x
c1cn2c(NC3CCCCC3)c(-c3ccc(SC4CCCCC4)cc3)nc2cn1,-2%,6%,0,0%,-22%,-17%,x
Cc1ncc([N+](=O)[O-])n1CC(C)O (centres undefined),0%,6%,u,-1%,-1%,17%,x
CSc1cccc(NC(=O)c2ccc3c(c2)c(C)c(C)n3Cc2ccc(F)cc2)c1,x,x,x,x,7.1µM*,x,27µM*
O=C(Nc1ccccc1)c1cc2c(-c3ccccc3)nn(-c3ccccc3)c2s1,x,x,x,x,7.1µM*,x,19µM*
COc1ccc2c(c1)c1ncn(CCN3CCNCC3)c(=O)c1n2C,-5%,-3%,1,0%,2.2µM*,x,19µM*
CCN(CC)S(=O)(=O)c1ccc2[nH]cc(C(=O)NCCN3CCCCCC3)c(=O)c2c1,4%,-11%,0,1%,u,8%,x
CSc1ccc(/C=C/c2nc3ccccc3n2S(=O)(=O)c2ccc(Br)cc2)cc1,x,x,x,x,4%,x,x
CC(C)c1nc2oc3c(NCC4CCCO4)ncnc3c2c2c1COC(C)(C)C2 (centres undefined),4%,17%,1,0%,7.1µM*,-1%,22µM*
O=C(Cc1cccs1)Nc1ccc(-c2nnc(-c3ccccc3)o2)cc1,x,x,7,x,8.9µM*,3%,12µM*
NC(=O)c1ccccc1NS(=O)(=O)Cc1ccccc1,1%,7%,7,0%,7.9µM*,2%,22µM*
COc1ccccc1C(=O)Nc1ccc(-c2nc3ccccc3s2)c(C)c1,x,x,x,x,2µM*,x,-1%
CCN(c1ccccc1)S(=O)(=O)c1ccc(OC)c(NC(=O)c2cc(F)c(F)c(F)c2F)c1,x,1%,12,-1%,41%,-3%,u
COc1cc2c(=O)n(Cc3ccccc3Cl)c(=O)n(CC(=O)Nc3ccc(C)c(C)c3)c2cc1OC,x,x,x,x,-7%,x,x
COc1ccc(C)cc1S(=O)(=O)NC1CCCCC1C (centres undefined),7%,-4%,7,-1%,209%,2%,-1%
Cc1ccc2cccc(OCC(=O)NCc3ccco3)c2n1,-3%,1%,1,-1%,-9%,-2%,x
Brc1cccc(-c2nnn3c2nc(NCc2ccc4c(c2)OCO4)c2ccccc23)c1,x,x,x,x,23%,x,u
CCCOc1ccc(C(=O)Nc2cc3c(cc2N2CCOCC2)n(C)c(=O)n3C)cc1,x,x,x,x,1%,x,x
SMILES,Mito fusion act,p53 reactivation,Giardia kill,B2AR arrestin,ClpP mod,uPA generation,ClpP inh valid
Cc1cc2nc(-c3cc(NC(=O)c4cc5ccccc5o4)ccc3Cl)oc2cc1C,x,x,x,x,3.2µM*,x,19µM*
COc1cc(Cn2c(=O)oc3ccc(C)cc32)ccc1OCCC(C)C,x,x,x,x,-1%,x,x
CC1Cc2ccccc2N1c1nc(C2CC2)nc2c1nnn2Cc1ccccc1 (centres undefined),7%,-5%,-4,0%,7.1µM*,4%,27µM*
Fc1ccc(-[n+]2nc(Nc3ccccc3)sc2-c2c(Cl)cccc2Cl)cc1,-1%,9%,-21,0%,0%,u,x
CCn1c(-c2cccs2)nc2ccccc21,0%,2%,22,0%,3.2µM*,-2%,14µM*
CC(C)(C)NC(=O)C(c1ccc(-c2ccccc2)cc1)n1c(=O)c(-c2cc3ccccc3[nH]2)nc2ccccc21 (centres undefined),x,x,x,x,63%,x,20%
CCOC(=O)C1CCCN(c2ncnc3c2oc2ccccc23)C1 (centres undefined),0%,u,-6,0%,352%,-5%,-2%
O=C(Nc1ccccc1OC(F)F)c1oc2ccccc2c1COc1ccccc1,-2%,-4%,23,6%,289%,10%,19µM*
CCc1ccc(NC(=O)Cn2c(=O)n(Cc3nc(C)no3)c(=O)c3cc4c(cc32)OCO4)cc1,x,x,x,x,-29%,x,x
COc1nccnc1NS(=O)(=O)c1ccc(NS(=O)(=O)c2ccc(NC(C)=O)cc2)cc1,-2%,-2%,-23,0%,1%,1%,x
COCCCn1c(=N)c(C(=O)NCc2ccco2)cc2c(=O)n3cccc(C)c3nc21,x,x,x,x,4%,x,x
O=C(O)CCc1ccc(-c2ccccc2)n1CC1CCCO1 (centres undefined),-2%,4%,26,0%,u,0%,x
Cc1cc(=O)oc2cc(OCC(=O)OCC(=O)NCc3ccc4c(c3)OCO4)ccc12,1%,-4%,0,0%,199%,1%,-26%
Cc1ccc(-n2c(-c3ccco3)nc3nc4ccccc4nc32)cc1F,-5%,2%,24,0%,2.8µM*,4%,u
CC(=O)Nc1ccc2nc(-c3ccccc3)cn2c1,2%,u,u,-1%,3.5µM*,-8%,22µM*
COc1ccc(-n2c(=O)c3c(c4cc(OC)ccc4n3C)n(Cc3cccc(OC)c3)c2=O)cc1,x,x,x,x,2.5µM*,x,22µM*
CC(=O)Nc1ccc(NC(=O)c2ccc(N(C)S(=O)(=O)c3ccc(C)cc3)cc2)cc1,1%,-4%,-8,0%,101%,4%,u
